Measurements taken from PubChem BioAssay AID1053144 (Broad Institute, 2014).
Screen size: about 3,400 compounds; about 160 (4.7%) were called active.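 Rule for the calls: active = fitted curve reaches 30% activation at a concentration no higher than the top valid tested dose, luminescence rising; inconclusive = no clear call, values can overlap the other calls; inactive = signal moving opposite to the expected increase, plus the rest.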 A selection follows. Potency and affinity values are given separately.

assay: Wnt/beta-catenin signaling activators, dose response, cell-based, iPS-derived NPC, luciferase, Wnt3a, cherry-pick (AID 1053144); details: NPC TCF/LEF luciferase reporter, Wnt3a EC25, 24 h; series mostly up to 26 µM;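 note: Wnt3a stimulus is conditioned medium from Wnt3a-transfected mouse L cells at 5% in well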

activation, inactive:
O=C(Nc1cccc(-c2ccc(N3CCOCC3)nn2)c1)c1ccc([N+](=O)[O-])cc1
Cc1ccc(C(=O)Nc2cccc(-c3ccc(N4CCOCC4)nn3)c2)cc1
N/C(=N\OC(=O)c1ccc(Cl)cc1Cl)c1cccnc1
COc1ccc(C(=O)Nc2cccc(C)c2)cc1
CN(C)Cc1c(C(=O)Nc2ccccc2)[nH]c2ccccc12
CC1CCN(C(=O)CNC(=O)c2ccc(Br)o2)CC1
COc1cccc(/C=C/c2ccccn2)c1O
COc1ccccc1NC(=O)COc1ccccc1C(=O)c1cnn(-c2ccccc2)c1
O=C(c1cnn(-c2cccc(F)c2)c1)c1ccccc1O
CC(O)C(NS(=O)(=O)c1ccc(Cl)cc1)C(=O)OCCOc1ccc(F)cc1 (stereo unspecified)
Cc1cnc(NC(=O)c2sc(Nc3ccccc3)nc2N)o1
CC(C)NC(=O)N(C)C[C@H]1Oc2ccc(NC(=O)Nc3ccccc3)cc2C(=O)N([C@H](C)CO)C[C@@H]1C
COc1cccc(CSc2nc3ccccc3[nH]2)c1
COc1cc2sc3cc(NCc4ccc(C)o4)ccc3c(=O)c2cc1OC
COc1ccc(Nc2n[nH]c(C)c2[N+](=O)[O-])cc1
CCOC(=O)C1=C(Nc2ccc(OC)cc2)OCC1=O
CCOc1ccc(C(=O)N(CC(=O)Nc2cccc(C)c2C)CC2CCCO2)cc1OC (stereo unspecified)
COc1ccc(-c2nnc(-c3cccnc3)o2)cc1
COc1ccc(S(=O)(=O)N2CCOCC2)cc1NC(=O)c1ccc2c(c1)OCCO2
C#CCOC(=O)CCCC(=O)Nc1ccccc1OC
C=CCn1c(C)nc2c(sc3nc4c(cc32)COC(C)(C)C4)c1=O
CCOc1ccc(/C=N/NC(=O)Cn2ccnc2C)cc1
COc1cc(/C=N/Nc2ccc(C(F)(F)F)cn2)ccc1O
O=C1NC(c2ccccc2Cl)=N/C1=C/c1ccco1
c1ccc(-c2cn(CC3CCCCC3)nn2)cc1
O=c1oc(CCCO)cc2ccc(C#Cc3ccsc3)cc12
COc1cc(C#Cc2ccc3cc(CCO)oc(=O)c3c2)cc(OC)c1
CCOC(=O)C1(Cc2cccc(OC)c2)CCCN(C(=O)c2ccccc2C)C1 (stereo unspecified)
Brc1ccsc1/C=N/Nc1ccccc1
Cc1cccc(C(=O)c2c(N)sc3c2CCCC3)c1
CC(=O)Nc1ccc(NC(=O)CN(c2ccccc2Cl)S(C)(=O)=O)cc1
CC(C)OC(=O)c1ccc2nc3ccccc3nc2c1
O=C(c1ccccc1)c1ccc(-c2ccc(O)cc2)cc1
Cc1nc(C)c(-c2csc(Nc3cccc(O)c3)n2)s1
COc1cccc(NC(=O)c2cccc(Cl)c2)c1
O=C(Nc1nc2ccccc2[nH]1)c1cccc(Cl)c1
O=C(CSc1nncs1)NCCCc1ccccc1
Cc1nc(-c2ccc(NC(=O)c3ccccc3Br)cc2)cs1
CC1=CC(=C2C(=O)c3ccccc3C2=O)C=C(C)N1Cc1ccco1
CCCC(=O)Nc1sc(C(=O)Nc2cccc(N)c2)c(C)c1C(=O)OC
COC(=O)c1c(NC(C)=O)sc(C(=O)Nc2ccccc2F)c1C
CCCc1nc2oc3c(NCC(C)O)ncnc3c2c2c1CCCC2 (stereo unspecified)
Cc1ccsc1C(=O)OCC(=O)N(C)C1CCCCC1
Cc1ccsc1C(=O)OCC(=O)c1ccc[nH]1
Cc1ccnc(NC(=O)C2COc3ccccc3O2)c1 (stereo unspecified)
CC(=Nc1ccccc1O)c1sc2ccccc2c1O
CC(=Nc1ccc(C)cc1)c1sc2ccccc2c1O
CCCC(=O)Nc1ccc(C#Cc2ccccc2)cc1
O=C(NN1C(=O)C2C3c4ccccc4C(c4ccccc43)C2C1=O)C1CC1 (stereo unspecified)
O=C(O)CC(CN1C(=O)c2ccccc2C1=O)c1ccccc1 (stereo unspecified)
c1ccc(-c2noc(C3CCCCC3)n2)nc1
Nc1ccc2c(c1)C(=O)c1ccccc1C2=O
CCc1ccc(NC2=CC(=O)C(=O)c3ccccc32)cc1
CC(C)NC(=O)c1cc(-c2ccc3c(c2)OCO3)on1
Cc1ccc(S(=O)(=O)N2CCN(C(=O)Cn3c(=O)cnc4ccccc43)CC2)c(C)c1
COc1ccccc1CN(C)C(=O)C1COc2ccccc2O1 (stereo unspecified)
Cc1ccc(/C=C/C(=O)Nc2cc(C)on2)cc1
CCCC(=O)Nc1ccc(C(=O)COC(=O)C2CC2C)cc1 (stereo unspecified)
CC(=O)Nc1ccc(C(=O)COC(=O)C2CC2)c(F)c1
Cc1ccc(OCC(=O)O/N=C(\N)c2ccccn2)cc1C
COc1ccc2nc(Nc3ccccc3OC)sc2c1
Cc1cc(Cl)ccc1OCc1nnc(-c2ccccc2C)o1
COc1ccccc1-c1nc(COc2ccc(Cl)cc2Cl)no1
CCOc1ccc(NC2c3ccccc3C(=O)N2c2ccc(Cl)cn2)cc1 (stereo unspecified)
O=C(CN1C(=O)CCC1=O)Nc1nc(-c2ccc3ccccc3c2)cs1
CCN(CC)S(=O)(=O)c1ccc(O)c(NC(=O)COc2ccc(S(=O)(=O)N3CCOCC3)cc2)c1
O=C1NC(=Nc2ccccc2)S/C1=C/c1cccs1
Cc1ccc(N/C=C2/Sc3ccccc3NC2=O)cc1
COC(=O)[C@@H](Cc1c[nH]c2ccccc12)NC(=O)c1ccc2c(c1)OCO2
CCCCNC(=O)C1CC(c2cccc(F)c2)=NO1 (stereo unspecified)
COc1ccc(CNC(=O)C(=O)NCC(c2ccco2)N2CCOCC2)cc1 (stereo unspecified)
O=C(COc1ccc(Cl)cc1Br)NC(=O)NC1CCCC1
Cc1ccc(C(=O)Nc2ccc3c(c2)OCO3)cc1Cl
O=C(Nc1ccc(F)cc1F)c1cc2ccccc2oc1=O
O=C(NCCc1c[nH]c2ccccc12)c1cc(Cl)c2c(c1)OCO2
COc1ccc(/C(N)=N/OC(=O)C2CCCCC2)cc1
Cc1ccc(NC(=O)c2sccc2C)cc1[N+](=O)[O-]
Cc1cccnc1NC(=O)c1cc2ccccc2oc1=O
COc1ccc(-c2nc3c4ccccc4[nH]c(=O)n3n2)cc1
O=C(Nc1nccs1)c1sc2cc(Cl)ccc2c1Cl
O=C(NCC(=O)N1CCCCC1)c1sc2ccccc2c1Cl
C/C(=C\c1ccccc1)C(=O)NCc1ccco1
O=C(NN1C(=O)C2C3c4ccccc4C(c4ccccc43)[C@@H]2C1=O)c1ccccc1 (stereo partly specified)
CCOC(=O)c1cccc(COC(=O)c2cccc(-c3nnc(-c4ccccc4)o3)c2)c1
CN(CC(=O)Nc1ccc(F)cc1)C(=O)COC(=O)c1cccc(N(C)C)c1
COc1ccc(/C=C2\CCC(C3CCCC3)C2=O)cc1OC (stereo unspecified)
Cc1cc(C)n(-c2nc3ccccc3s2)n1
CN(C)c1ccc(-c2ccc3c(=O)c4ccccc4n(C)c3c2)cn1
O=C(COn1nnc2ccccc21)NCC1CCCCC1
O=C(NNS(=O)(=O)c1ccccc1)C1CCN(S(=O)(=O)c2ccccc2)CC1
O=C(Nc1ccccc1)c1cc2ccccc2o1
O=C(c1ccc(F)cc1)c1cc2ccccc2o1
COc1ccc(/C=C2/CCc3ccccc3C2=O)cc1OC
O=C(/C(=C/c1ccc(Cl)cc1)c1nc2ccccc2[nH]1)c1ccccc1
Cc1ccc(/C=C/C(=O)c2nc3ccccc3[nH]2)cc1
Nc1c(C(=O)Nc2ccc(Cl)cc2)oc2ccccc12
O=C(/C=C/c1ccco1)Nc1ccccc1C(=O)O
CCc1nnc(NC(=O)/C=C/c2ccco2)s1
CCOc1ccc(CCNC(=O)COC(=O)c2cccc(N(C)C)c2)cc1OCC
CCOc1ccc(CCNC(=O)COc2cc(=O)n(C)c3ccccc23)cc1OCC
CC(C)(C)c1ccc(/C=C/C(=O)Nc2cccnc2)cc1
Cc1cc(C(=O)COC(=O)c2ccc(O)cc2)c(C)n1CC(F)(F)F
C(=C\c1cc(/C=C/c2ccccc2)ncn1)/c1ccccc1
COc1ccc(C(=O)/C=C/c2ccccc2C(F)(F)F)cc1
COC(=O)c1ccc(NC(=O)Cc2ccccc2)cc1
CCCCOC(=O)Nc1ccc(N2CCCCC2)cc1
COc1ccc(/C=C(/NC(=O)c2ccccc2Cl)C(=O)O)cc1
O=C(O)Cc1sc(Nc2ccccc2)nc1-c1cccs1
Cc1nc(Nc2ccccc2)sc1C(=O)c1ccccc1
O=C(Nc1ccc(Cl)cc1)Nc1ccccc1C(=O)NCc1ccco1
COC(=O)CNc1c(-c2ccccn2)nc2ccc(Br)cn12
Cc1ccsc1C(=O)OCc1cc(=O)n2ccsc2n1
COC(=O)c1ccc(NC(=O)c2cccc(OC)c2)cc1
COc1ccc(NC(=O)c2cccc(OS(=O)(=O)N(C)C)c2)cc1
O=C(/C=C\c1ccco1)Oc1cccc2cccnc12
C(=N\Nc1nccc(-c2cccnc2)n1)/c1ccccc1
CC(C)(C)c1cc(C(=O)NNC(=O)c2ccc(C(F)(F)F)cc2)no1
COc1ccc(/C=C/C(=O)c2ccccn2)cc1
CN(C)c1ccc(/C=C/c2ccncc2)cc1
COc1c(OC(C)=O)ccc(/C=C/c2ccc3cccc(OC)c3n2)c1[N+](=O)[O-]
CC(=O)Nc1ccc(-c2ccnc3c2CC(C)(C(=O)NC(C)C)O3)cc1 (stereo unspecified)
